PI4K2A inh: blocks human PI4K2A kinase activity; purified PI4K2A, ADP-Glo luminescence, 1 h; active compounds read low; 420,000 compounds, 0.13% hits; Q9BTU6; AID 1346378; activity change, negative = inhibition, % at 76.9 µM; in the data active means activity change below about -50%; inconclusive means mostly about -30% to -49%
Target sequence (Q9BTU6 whole entry, looked up): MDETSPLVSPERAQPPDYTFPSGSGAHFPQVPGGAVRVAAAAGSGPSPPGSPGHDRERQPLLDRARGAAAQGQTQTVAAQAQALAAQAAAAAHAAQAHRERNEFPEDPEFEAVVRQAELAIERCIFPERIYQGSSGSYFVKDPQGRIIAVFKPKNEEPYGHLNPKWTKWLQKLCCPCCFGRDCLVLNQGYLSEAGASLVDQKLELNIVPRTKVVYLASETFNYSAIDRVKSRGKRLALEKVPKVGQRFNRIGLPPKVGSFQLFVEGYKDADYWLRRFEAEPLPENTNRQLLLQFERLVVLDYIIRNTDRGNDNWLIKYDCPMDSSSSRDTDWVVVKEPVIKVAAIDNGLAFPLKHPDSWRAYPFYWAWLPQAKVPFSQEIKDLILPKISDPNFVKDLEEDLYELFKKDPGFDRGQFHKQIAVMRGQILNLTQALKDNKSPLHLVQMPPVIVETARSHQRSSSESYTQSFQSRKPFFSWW
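ADP-Glo luminescence measured ADP generated by PI4K2A enzyme (4 ug/mL before mixing) with 1.2 mM PI substrate (pre-mix) and 300 microM ATP (pre-mix). Tris pH7.5 buffer with MgCl2, Triton X-100; 1 h reaction at ambient temperature.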
KB-V1 cytotox: KB-V1 MDR subline cytotoxicity; KB-V1 MDR cells viability, CellTiter-Glo, 72 h; Potency, µM (titrated, usually from 46.1 µM), most hits filed as cytotoxic; 400,000 compounds, 3.4% hits; further: nearly all actives have a fitted effect of over 60% in size
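qHTS viability screen in drug-selected KB-V1 MDR cells: 72 h compound treatment at 37 degrees C, ATP luminescence end point.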
Giardia killer: Giardia lamblia killing | Giardia lamblia trophozoite viability | activity change, % at 7.66 µM, hits read low | 340,000 compounds, 0.15% hits | AID 540267; in the data active means activity change below about -80%; inconclusive means between about -30% and that limit;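 further: parasites exposed to compound for two days anaerobically before the ATP read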
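Giardia trophozoites, 100 cells per well, were exposed to compounds for 48 hrs at 37 deg C under anaerobic conditions; viability was then read as ATP content by bioluminescence after 15-30 min at room temperature.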
Nrf2 block: blocks Nrf2 signaling | Potency, µM (top dose mostly 46 µM), hits mostly inhibitors | 360,000 compounds, 2.1% hits | A549 ARE-Fluc reporter, luciferase luminescence, 18-24 h; further: nearly all actives have a fitted effect of over 60% in size
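Concentration-response testing used A549 ARE_Fluc cells at 5000 cells/well. Following an 18-24 h compound incubation, viability was read by fluorescence (Ex 405/Em 525) and luciferase output by luminescence.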
A549 tox: A549 cytotoxicity, counter-screen for Nrf2 inhibitors; A549 ARE-Fluc cells, CellTiter-Fluor viability, 18-24 h; Potency, µM (series often up to 46 µM), most hits filed as inhibitors; 390,000 compounds, 0.16% hits
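A549 ARE-Fluc cells in 5% FBS OPTI-MEM, 5000 cells/well, rested 2 h then exposed to compounds in concentration-response for 18-24 h at 37 °C. Viability by CellTiter-Fluor fluorescence (Ex 405/Em 525) after 30 min; luciferase luminescence (BugLite, 15 min, RT) read afterwards.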
KB-3-1 cytotox: kills parental KB-3-1 adenocarcinoma cells. KB-3-1 viability, CellTiter-Glo ATP luminescence, 72 h. Potency, µM (titrated, usually from 46.1 µM), actives largely listed as cytotoxic. 400,000 compounds, 1.4% hits. AID 1347075; further: nearly all actives have a fitted effect of over 60% in size
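Using CellTiter-Glo luminescence, growth of non-resistant KB-3-1 adenocarcinoma cells is assessed 72 h after pin-tool compound addition at 37 °C. Normalized responses across the concentration series yield fitted curves.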
Hits are given with their value; – = inactive; ? = inconclusive; · = no result shown. In the library only some 5.7% were active in any assay of this set; here they are far more common. Unless noted, the call rests on the fitted dose curve; in most records, active means well fitted curve in the direction sought with a large enough effect; inconclusive means small, poorly fitted or top-dose-only effect, or another doubt; inactive means no such curve, though single readings can be large; an effect the other way counts as inactive or inconclusive.

SMILES | PI4K2A inh | KB-V1 cytotox | Giardia killer | Nrf2 block | A549 tox | KB-3-1 cytotox
O=C(CCn1c(=O)[nH]c2ccsc2c1=O)N1CCN(c2cccc(Cl)c2)CC1 | – | – | – | – | – | 21µM
Cc1sc2nc(-c3ccccn3)[nH]c(=O)c2c1-c1ccccc1 | – | – | – | 11.6µM | – | ?
COCC(=O)N1CCN(c2cccc(C(F)(F)F)c2)CC1 | – | – | – | – | – | –
Cc1ccc(NC(=S)NCc2cccn2C)cc1 | – | ? | – | ? | ? | –
C[C@H]1[C@@H](OC(=O)Nc2cccc(Cl)c2)CC[C@@]23CCCN2C(=O)CCC[C@@H]13 | – | · | · | · | · | ·
O=[N+]([O-])c1ccc(CN2CCOCCOCCN(Cc3ccc([N+](=O)[O-])cc3Cl)CCOCC2)c(Cl)c1 | – | · | · | · | · | ·
C=CCn1c(COc2ccc(F)cc2)nnc1SCC(=O)c1c[nH]c2c(CC)cccc12 | – | 13µM | – | – | – | –
CCN1CCN(Cc2cc(=O)oc3ccc(Cl)cc23)CC1 | – | – | – | – | – | –
CC(Sc1nc(N)c2c3c(sc2n1)CSC(C)(C)C3)C(=O)Nc1ccccc1 (stereo not given) | – | 21µM | – | 18µM | ? | ?
O=C(CN1CCN(Cc2ccccc2)CC1)N1CCCc2c1c(=O)oc1ccc(O)cc21 | – | 15µM | – | – | ? | ?
CC(C)CC(=O)NC(=S)Nc1cc(C(F)(F)F)ccc1N1CCOCC1 | – | 18.4µM | – | ? | – | –
Cc1cccc(CSC(Nc2ccc(F)cc2)=C(C#N)C#N)c1 | – | ? | – | 18µM | – | 16µM
O=C(/C=C/c1ccc([N+](=O)[O-])o1)Nc1cccc([S+](=O)([O-])Nc2ccccc2F)c1 | · | – | · | · | · | –
NC(=S)c1ccc[n+]([C@@H]2O[C@@H](COP(=O)([O-])OP(=O)(O)OC[C@H]3O[C@@H](n4cnc5c(N)ncnc54)[C@H](OP(=O)(O)O)[C@@H]3O)C(O)C2O)c1 (stereo not given in full) | – | · | · | · | · | ·
CCSc1nnc(NC(=O)NCC(F)(F)F)s1 | – | – | – | – | – | –
CC1=CC(C)(C)N(S(=O)(=O)c2ccc(F)cc2)c2ccc(C)cc21 | – | 7.3µM | – | – | – | 23µM
Cc1sc(NC(=O)CSc2ncn(-c3ccccc3)n2)nc1-c1ccccc1 | – | 23µM | – | 12µM | – | ?
C[C@@H]1COc2cc(Br)ccc2S(=O)(=O)N1Cc1cn(Cc2ccc(Cl)cc2)nn1 | – | · | · | · | · | ·
CCc1noc(C)c1C(=O)N1CCN(S(=O)(=O)c2c(C)c(C)cc(C)c2C)CC1 | – | 10µM | – | – | – | –
Cc1cc(OCCn2cc(C(=O)c3ccco3)c3ccccc32)ccc1Cl | – | – | · | ? | – | –
O=S1(=O)C=C(Sc2nnc(-c3ccccc3)o2)c2ccccc21 | – | ? | – | ? | ? | 14.6µM
COc1ccc(-c2cc(-c3nnc(SCC(=O)NC4CCCCC4)n3N)[nH]n2)cc1 | – | · | · | · | · | ·
CS(=O)(=O)Nc1ccc(C(=O)CSc2nnc(C3CC3)n2C2CC2)cc1 | – | – | – | – | – | –
COc1ccc(-n2c(SCC(=O)Nc3ccccc3-c3ccccc3)nnc2-c2ccccn2)cc1 | – | · | · | · | · | ·
C(#Cc1ccccc1)C[N+]1(CC#Cc2cccc3ccccc23)CCCC1 | – | – | – | ? | – | 16µM
SMILES | PI4K2A inh | KB-V1 cytotox | Giardia killer | Nrf2 block | A549 tox | KB-3-1 cytotox
Cn1c([N+](=O)[O-])cnc1N1CCN(c2nncs2)C1=O | – | – | -93 | – | – | –
CCC(C)NC(=O)c1cn(CC)c2ccc(S(=O)(=O)N3CCc4ccccc4C3)cc2c1=O (stereo not given) | – | – | · | 23µM | – | –
O=C(c1ccc(F)cc1F)N(Cc1ccccn1)CC1CCCO1 (stereo not given) | – | · | · | · | · | ·
O=C(c1ccc(Cl)c(S(=O)(=O)N2CCCC2)c1)N1CCN(c2ccccc2)CC1 | – | ? | – | 14.6µM | – | –
CCCCCOc1ccc(NC(=O)C(=O)NCCCn2ccnc2)cc1 | – | ? | – | 9.2µM | – | –
C=CCNc1nc(NC2CCN(C)CC2)c2cc(OC)c(OC)cc2n1 | · | – | · | · | · | ?
Cc1sc(=NC(=O)c2ccco2)n(C)c1-c1ccccc1 | – | – | ? | ? | – | –
CCCc1c(C(=O)Nc2cc(C(C)(C)C)on2)cnn1-c1ccccc1 | – | – | – | 6.5µM | – | –
O=C(Nc1ccc(-c2csc(Nc3ccc(Cl)cc3)n2)cc1)c1cccc(C(F)(F)F)c1 | – | – | – | – | – | –
O=S1(=O)CC2c3ccccc3CCN2CN1Cc1ccc(F)cc1 (stereo not given) | – | · | · | · | · | ·
Cc1cccc(NC(=O)CN2CCN(C(=O)CN3C(=O)NC4(CC(C)CC(C)(C)C4)C3=O)CC2)c1C (stereo not given) | – | – | – | 16µM | – | –
CCn1nc(-c2ccc(C)cc2)nc2c(=O)n(C)c(=O)nc1-2 | · | – | -102 | ? | ? | –
COC(=O)C1=CN(c2ccc(F)cc2)C(N)=C(C#N)C1c1cccc(F)c1 (stereo not given) | – | 8.2µM | · | · | · | ?
Cc1ccc2nc(NC(=O)C3CCN(S(=O)(=O)c4cccnc4)CC3)sc2c1 | – | ? | – | ? | – | ?
CC1CC(C)(C)CC2(C1)NC(=O)N(CC(=O)N1CCN(Cc3ccc(C#N)cc3)CC1)C2=O (stereo not given) | – | – | – | 1.8µM | – | –
COc1ccc(/C=N\NC(=O)Cc2cccs2)c(OC)c1OC | – | · | · | · | · | ·
Cc1cccc2nc(CSc3nc4ccc([N+](=O)[O-])cc4[nH]3)c(Br)n12 | – | 12µM | – | ? | – | ?
Cc1ccc(CN2CCN(C3CCN(C(=O)c4ccc(C)cc4)CC3)C(=O)C2=O)cc1 | – | – | · | – | – | –
O=C(OCc1ccc(F)cc1)c1ccc2c(c1)-c1ccccc1C2=O | – | – | – | – | – | –
O=C(Nc1ccc2[nH]ccc2c1)c1cc(-c2ccc(Cl)cc2)nc2ccccc12 | – | · | · | · | · | ·
COc1ccc(C2CC(c3ccccc3OC(C)=O)=NN2C(=O)/C=C/c2ccccc2)cc1OC (stereo not given) | – | ? | – | – | – | ?
CCOC(=O)c1cccc(NC(=O)CN(C)S(=O)(=O)c2ccco2)c1 | – | · | · | · | · | ·
Cc1cc(=O)[nH]c(SCc2csc(-c3ccccc3)n2)n1 | – | 23µM | – | – | – | –
CCc1noc(C)c1C(=O)N1CCN(S(=O)(=O)c2cc(C)ccc2C)CC1 | – | · | – | – | – | ·
COC(=O)[C@]12C[C@H](CC(=O)NCc3ccc(OC)c(OC)c3)C(=O)N(Cc3ccc4c(c3)OCO4)C1=C[C@H](C(C)C)O[C@@H]2C1CC1 | – | · | · | · | · | ·
SMILES | PI4K2A inh | KB-V1 cytotox | Giardia killer | Nrf2 block | A549 tox | KB-3-1 cytotox
O=C(NCc1cccnc1)C1CCN(C(=O)c2ccc(Cl)cc2Cl)CC1 | – | – | – | – | – | –
CCCCCN1CCCCC(NC(=O)CSc2ccccc2)C1=O (stereo not given) | – | · | · | · | · | ·
CCOC(=O)[C@]12CCCC=C1N(Cc1ccc(OC)cc1)C(=O)[C@@H]2CC(=O)NCC12CC3CC(CC(C3)C1)C2 | – | · | · | · | · | ·
Brc1ccc(N/N=C(/N=Nc2nn[nH]n2)c2ccccc2)cc1 | – | ? | – | 10.3µM | ? | –
CCCC1=Nc2cc(C(=O)NCCCOCC)ccc2Sc2ccccc21 | – | 1µM | – | – | ? | 0.52µM
CCC(C(=O)NC(C)(C)C)N(C(=O)Cn1nnc(-c2ccccc2F)n1)c1cccc2c1CCCC2 (stereo not given) | – | 1.6µM | – | – | – | –

Screens from PubChem.
